This note sets out measurements from PubChem BioAssay (EPA / NIEHS).

Records with an inconclusive call do not appear. The source made the active and inactive calls. The calls were made as follows: active = hit-call score of the fitted dose curve at least 0.9, where 1 is the maximum; inconclusive = response in the unintended direction; inactive = score below 0.9.

The target in this assay is Estrogen receptor (Homo sapiens) (UniProt P03372). The experiment in a line: ATG_ERa_TRANS: Attagene TRANS-FACTORIAL HepG2 Assay for human Estrogen Receptor alpha (ERa) (AID 2282970). To be noted: HepG2 Attagene TRANS ERa GAL4 reporter, mRNA. The protocol: ATG_TRANS is a cell-based, multiplexed-readout assay that uses HepG2, a human liver cell line, with measurements taken at 24 hours after chemical dosing in a 24-well plate.ATG_ERa_TRANS is one of 30 assay component(s) measured or calculated from the ATG_TRANS assay. It is designed to make measurements of mRNA induction, a form of inducible reporter, as detected with fluorescence intensity signals by Reverse transcription polymerase chain reaction (RT-PCR) and Capillary electrophoresis technology.Data from the assay component ATG_ERa_TRANS was analyzed into 1 assay endpoint. This assay endpoint, ATG_ERa_TRANS, was analyzed in the positive analysis fitting direction relative to DMSO as the negative control and baseline of activity. Using a type of inducible reporter, measures of mRNA for gain-of-signal activity can be used to understand the reporter gene at the transcription factor-level as they relate to the gene ESR1. Furthermore, this assay endpoint can be referred to as a primary readout, because this assay has produced multiple assay endpoints where this one serves a reporter gene function. To generalize the intended target to other relatable targets, this assay endpoint is annotated to the nuclear receptor intended target family, where the subfamily is steroidal.
Estrogen receptor (Homo sapiens), sequence (P03372 whole entry, looked up, the tested form may be a part): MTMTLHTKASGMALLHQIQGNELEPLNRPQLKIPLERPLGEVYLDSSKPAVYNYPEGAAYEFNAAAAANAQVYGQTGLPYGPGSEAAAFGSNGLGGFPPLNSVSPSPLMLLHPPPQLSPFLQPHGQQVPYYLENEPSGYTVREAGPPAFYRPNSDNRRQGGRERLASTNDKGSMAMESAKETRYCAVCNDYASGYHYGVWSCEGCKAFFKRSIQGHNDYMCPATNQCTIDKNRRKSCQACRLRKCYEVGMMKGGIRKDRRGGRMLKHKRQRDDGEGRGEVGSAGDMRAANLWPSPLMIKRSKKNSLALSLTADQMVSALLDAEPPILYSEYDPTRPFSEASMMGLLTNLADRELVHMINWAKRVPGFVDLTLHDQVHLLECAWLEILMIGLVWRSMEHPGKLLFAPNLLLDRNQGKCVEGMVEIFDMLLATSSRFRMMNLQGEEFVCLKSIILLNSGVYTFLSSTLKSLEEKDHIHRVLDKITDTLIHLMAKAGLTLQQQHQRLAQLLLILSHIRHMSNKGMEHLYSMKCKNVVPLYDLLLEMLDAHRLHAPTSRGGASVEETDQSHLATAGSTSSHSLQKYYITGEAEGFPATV
Human liver HepG2 cells are transiently transfected with multiple reporter transcription units (MRTUs) in 6-well plates using FuGene 6 reagent (Roche; 3 ml FuGene/1 mg DNA). The MRTU constructs are regulated by a cis-regulating element (promoter). […] A major difference between the CIS and TRANS system is that in CIS activities of endogenous TFs are measured, whereas the TRANS assay evaluates changes in activities of exogenous, chimeric NR-Gal4 proteins. […] At the end of 24 hour incubation, total RNA was isolated using TriZol reagent (Invitrogen). The isolated RNA is then reverse-transcribed using oligo(dT) primer and Mo-MLV reverse transcriptase (Invitrogen) with DNAse I (Ambion) treatment for 30 min. The one-tenth of the produced cDNA was amplified by PCR using Taq DNA polymerase (Invitrogen) and two reporter sequence-specific primers. The PCR products were fluorescently labeled by primer extension with 6-arboxyfluorescein (6-FAM) 5'-labeled reporter sequence-specific primer (2 min at 95 C, 20 s at 68 C and 10 min at 72 C) and these products were digested with 5U of HpaI (New England Biolabs) for 2h at 37 C. […] The raw capillary electrophoresis data was processed using Attagraph software (Attagene).
Take `C1CCC(NC2CCCCC2)CC1`: the AC50 is 59.7 µM (active).
Regarding `CCNc1nc(NC(C)(C)C)nc(SC)n1`, the call was inactive.
With `CCc1ccccc1N`, the molecule was called inactive.
Take `CCSC(C)CC1CC(=O)C(C(CC)=NOC/C=C/Cl)=C(O)C1` (stereo not given): the result was inactive.
With `Clc1ccc(C2(Cn3cncn3)CC(Br)CO2)c(Cl)c1` (stereo not given), the AC50 is 6.86 µM (active).
Take `C=C(C)C#N`: the molecule was called inactive.
For the molecule `COP(=S)(OC)Oc1cc(Cl)c(Cl)cc1Cl`, the AC50 was 36.3 µM (active).
For `ClCCBr`, the molecule was called inactive.
The same measure, in the same setting: the result for `OCc1ccco1` reads “inactive”.
In the case of `CCC[CH2][Sn]([CH2]CCC)([CH2]CCC)[O]C(=O)c1ccccc1`, the AC50 was 0.774 µM (active).
Turning to `COP(=S)(OC)Oc1ccc(S(=O)(=O)N(C)C)cc1`, the molecule was called inactive.
As for `Nc1ccc(-c2ccc(N)c(Cl)c2)cc1Cl`, the AC50 is 2.04 µM (active).
For `C=CC#N`, the molecule was classed as inactive.
Same read-out and setting: the result for `COc1ccc(C=O)cc1` reads “inactive”; that for `CC(=O)C(Cl)C(=O)N(C)C` (stereo not given), “inactive”.
For the molecule `Clc1ccc(COC(Cn2ccnc2)c2ccc(Cl)cc2Cl)cc1` (stereo not given), the molecule was classed as inactive.
On the same count and under the same terms, the result for `O=P(O)(O)CN(CP(=O)(O)O)CP(=O)(O)O` reads “inactive”; that for `CCCCP(CCCC)CCCC`, “inactive”; that for `COS(=O)(=O)c1ccc(C)cc1`, “inactive”.
Turning to `COP(=O)(OC)OC`, the outcome was inactive.
Consider `N#CN=C(N)N`, for which the molecule was classed as inactive.
For `COP(=S)(OC)Oc1c(Cl)cc(C)cc1Cl`, the AC50 was 3.3 µM (active).
For the molecule `O=C(Nc1ccc2[nH]ccc2c1)c1cc2cc(F)ccc2n1Cc1cccc(F)c1`, the call was inactive.
Same read-out and setting: the result for `COc1ccccc1OC` reads “inactive”.
In the case of `COC[C@H](C)N(C(=O)CCl)c1c(C)csc1C`, the call was inactive.
On the same count and under the same terms, as for `O=C(NCO)NCO`, the entry is “inactive”.
Consider `COC(=O)c1sccc1S(=O)(=O)NC(=O)Nc1nc(C)nc(OC)n1`, for which the outcome was inactive.
The same measure, in the same setting: as for `O=[N+]([O-])c1ccc2c3c(cccc13)CC2`, the entry is “inactive”; as for `CC(C)c1cccc(C(C)C)c1O`, “inactive”; as for `Nc1cccc(Cl)c1`, “inactive”.
Take `O=C(OC1CCCCC1)c1ccccc1C(=O)OC1CCCCC1`: the AC50 was 3.1 µM (active).
Regarding `CCC(=O)C(CC(C)N(C)C)(c1ccccc1)c1ccccc1` (stereo not given), the molecule was called inactive.
Same read-out and setting: the result for `CCCCCCCCSC(=O)Oc1cc(Cl)nnc1-c1ccccc1` reads “inactive”.
For the molecule `COc1cc(OC)nc(NC(=O)NS(=O)(=O)c2ncccc2C(=O)N(C)C)n1`, the AC50 is 77.8 µM (active).
Turning to `N#CCCO`, the result was inactive.
Take `O=C(Cc1ccccc1)c1ccccc1`: the AC50 is 22.7 µM (active).
For `ClC1=C(Cl)[C@]2(Cl)[C@H]3[C@H]([C@H]4C=C[C@H]3C4)[C@@]1(Cl)C2(Cl)Cl`, the concentration at half-maximal activity (AC50) was 8.38 µM (active).
With `O=[N+]([O-])c1c(Cl)c(Cl)cc(Cl)c1Cl`, the result was inactive.
The same measure, in the same setting: the result for `ClCc1ccccn1` reads “inactive”.
Turning to `CCOP(=S)(OCC)Oc1nc(Cl)c(Cl)cc1Cl`, the AC50 was 26.9 µM (active).
